Holding throughout (experiment): qHTS profiling for inhibitors of Plasmodium falciparum proliferation (AID 504749); further: nearly all actives have a fitted effect of over 60% in size
Holding throughout (settings): P. falciparum in erythrocytes, SYBR Green DNA, 72 h; series mostly up to 28.7 µM
A general note: In qHTS, concentration-response curves come from the screen itself.

One test concerns CP297. The procedure, abridged: (§1)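 Each compound contacts P. falciparum-infected red blood cells for 72 h at 37 C; lysis buffer (Tris, EDTA, saponin, Triton X, SYBR Green I) is added and fluorescence measured next morning; values normalized to controls.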
The next test deals with CP305. The procedure, abridged: as §1
The test system of the next test is CP315. The procedure, abridged: as §1
Another test has as its system CP325. The procedure, abridged: as §1
A further test relates to CP329. The procedure, abridged: as §1
The subject of a further test is CP335. The procedure, abridged: as §1
Another test concerns DFO2036. The procedure, abridged: as §1
The next test concerns DIV14. The procedure, abridged: as §1
The subject of another test is DIV17. The procedure, abridged:
as §1

The next test deals with DIV30. The procedure, abridged: as §1
Another test concerns Dd2. The procedure, abridged:
as §1

The test system of another test is ECU. The procedure, abridged:
as §1

Another test relates to FAB9. The procedure, abridged:
as §1

The next test deals with GB4. The procedure, abridged:
as §1

A further test deals with HB3. The procedure, abridged:
as §1

The next test deals with ICS. The procedure, abridged:
as §1

In a further test the test system is N140. The procedure, abridged:
as §1

The test system of a further test is P93_24. The procedure, abridged:
as §1

A further test concerns P94_40. The procedure, abridged:
as §1

A further test deals with JCK. The procedure, abridged: as §1

From PubChem BioAssay (NCATS) come the findings set out here.

Records with an inconclusive call do not appear. The source made the active and inactive calls. The call rests on the fitted dose curve; in most records, active means well fitted inhibition curve with a large enough effect; inconclusive means small, poorly fitted or top-dose-only effect; inactive means flat fitted curve, though single readings scatter.
Potency means the concentration at half of the fitted maximal effect.

In the case of `CC(C)=CCC/C(C)=C/CC/C(C)=C/CC/C=C(\C)CC/C=C(\C)CCC=C(C)C`, the Potency entry with CP297, in the test with CP305, in the test on CP315, in the test on CP325, in the test with CP329 and with CP335 was “inactive” throughout. Further, the Potency result with DFO2036, in the test with DIV14, in the test on DIV17, in the test with DIV30, in the test on Dd2 and in the test on ECU was “inactive” in each case. The Potency result in the test with GB4, with HB3, with ICS, in the test with N140, with P93_24 and in the test with P94_40 was “inactive” each time. The Potency in the test on FAB9 is 1e-05 µM (active).
With `CC(C)(Oc1ccc(C2CCCc3ccccc32)cc1)C(=O)O` (centres undefined), the Potency result with CP297, in the test with CP305, in the test with CP315, in the test on CP325, in the test with CP329 and in the test on CP335 was “inactive” each time. Further, the Potency entry in the test with DFO2036, in the test with DIV14, in the test on DIV17, with DIV30, with Dd2 and in the test on ECU was “inactive” throughout. Moreover, the Potency result in the test on FAB9, with GB4, with HB3, in the test on ICS, in the test on JCK and in the test with N140 was “inactive” throughout. Moreover, the Potency entry with P93_24 and in the test on P94_40 was “inactive” throughout.
`C=Cc1ccc(S(=O)(=O)O)cc1`: the Potency result in the test with CP297, in the test with CP305, with CP315, in the test with CP325, with CP329 and in the test with CP335 was “inactive” each time. Further, the Potency entry in the test on DFO2036, in the test on DIV14, in the test on DIV17, in the test on DIV30, with Dd2 and in the test with ECU was “inactive” each time. The Potency result in the test on FAB9, with GB4, in the test with HB3, in the test on ICS, in the test with JCK and in the test with N140 was “inactive” in each case. For the same molecule, the Potency entry in the test on P93_24 and in the test with P94_40 was “inactive” in each case.
Regarding `O=C(O)CCC/C=C\C[C@@H]1[C@@H](/C=C/[C@@H](O)COc2cccc(Cl)c2)[C@H](O)C[C@@H]1O`, the Potency entry in the test on CP297, in the test on CP305, in the test with CP315, in the test on CP325, in the test with CP329 and with CP335 was “inactive” in each case. The Potency result in the test on DFO2036, with DIV14, in the test with DIV30, with Dd2, in the test on ECU and in the test with FAB9 was “inactive” in each case. Further, the Potency entry in the test with GB4, in the test on HB3, in the test on JCK, in the test on N140, with P93_24 and in the test on P94_40 was “inactive” in each case.
With `CN1C(C(=O)Nc2ccccn2)C(=O)c2sc(Cl)cc2S1(=O)=O` (centres undefined), the Potency result in the test with CP297, with CP305, in the test with CP315, in the test with CP325, in the test on CP329 and with CP335 was “inactive” each time. The Potency result in the test on DFO2036, in the test with DIV14, in the test with DIV17, in the test on DIV30, with Dd2 and in the test with ECU was “inactive” throughout. Moreover, the Potency entry in the test with FAB9, with GB4, in the test with HB3, with JCK, in the test with N140 and in the test on P93_24 was “inactive” in each case. For the same molecule, in the test on P94_40, the Potency result is “inactive”.
Take `NC(=S)N=Nc1ccc(NN=C(N)N)cc1`: the Potency was 9.53 µM (active) with CP297; 7.57 µM (active) with CP305; 8.49 µM (active) in the test with CP315; 10.7 µM (active) in the test with CP325; 7.57 µM (active) in the test with CP329; 8.49 µM (active) in the test with CP335. The Potency in the test with DFO2036 was 5.01 µM (active); in the test with DIV14, 6.01 µM (active); in the test with DIV17, 7.57 µM (active); in the test with DIV30, 9.53 µM (active); with Dd2 it was 2.51 µM (active); in the test on FAB9 it was 11.2 µM (active). Moreover, the Potency was 6.75 µM (active) in the test on GB4; 5.62 µM (active) in the test with HB3; 5.01 µM (active) in the test on ICS; 8.91 µM (active) with JCK; 7.94 µM (active) in the test on N140; 5.01 µM (active) in the test with P93_24. The Potency in the test on P94_40 was 7.94 µM (active).
For `Cc1c(Cl)cccc1Nc1ncccc1C(=O)O`, the Potency entry with CP297, in the test with CP305, in the test with CP315, with CP325, with CP329 and in the test on CP335 was “inactive” each time. For the same molecule, the Potency entry in the test with DFO2036, with DIV14, in the test on DIV17, in the test with DIV30, in the test on Dd2 and in the test on ECU was “inactive” in each case. For the same molecule, the Potency entry in the test on FAB9, with GB4, in the test with HB3, in the test with ICS, with JCK and with N140 was “inactive” in each case. The Potency entry with P93_24 and in the test on P94_40 was “inactive” throughout.
Turning to `CCCCCCCCCC(=O)NO`, the Potency entry in the test with CP297, with CP305, in the test with CP315, in the test with CP325, in the test with CP329 and in the test on CP335 was “inactive” in each case. The Potency entry in the test on DFO2036, in the test on DIV14, in the test with DIV17, in the test with DIV30, in the test on Dd2 and with ECU was “inactive” throughout. Besides, the Potency entry with FAB9, with GB4, in the test on HB3, in the test on ICS, in the test on JCK and in the test on N140 was “inactive” in each case. For the same molecule, the Potency entry in the test on P93_24 and with P94_40 was “inactive” in each case.
Regarding `CC(=O)Oc1cccc2c1C(=O)c1c(OC(C)=O)cc(C(=O)O)cc1C2=O`, the Potency result in the test with CP297, in the test on CP305, in the test on CP315, in the test on CP325, in the test with CP329 and with CP335 was “inactive” each time. Also, the Potency entry in the test on DFO2036, with DIV14, with DIV17, with DIV30, in the test with Dd2 and with ECU was “inactive” in each case. Moreover, the Potency result in the test with FAB9, with GB4, with HB3, with ICS, in the test on JCK and in the test with P93_24 was “inactive” throughout. Moreover, the Potency entry with P94_40 was “inactive”.
Regarding `COc1ccc(-c2noc(CC(=O)O)c2-c2ccc(OC)cc2)cc1`, the Potency entry in the test on CP297, with CP305, in the test with CP315, with CP325, with CP329 and in the test on CP335 was “inactive” in each case. Also, the Potency result in the test on DFO2036, in the test on DIV14, with DIV17, in the test on DIV30, in the test on Dd2 and in the test on ECU was “inactive” throughout. Moreover, the Potency entry in the test on FAB9, in the test on HB3, with ICS, with JCK, in the test on N140 and in the test on P93_24 was “inactive” each time. Also, the Potency entry in the test with P94_40 was “inactive”.
Turning to `C=CC(=O)O`, the Potency result with CP297, in the test on CP305, in the test on CP315, in the test with CP325, with CP329 and in the test on CP335 was “inactive” each time. For the same molecule, the Potency entry in the test with DFO2036, in the test on DIV17, in the test with DIV30, in the test with Dd2, in the test on ECU and with FAB9 was “inactive” each time. In addition, the Potency entry in the test with GB4, with HB3, with ICS, with JCK, with N140 and with P93_24 was “inactive” each time. The Potency entry with P94_40 was “inactive”.
For the molecule `NCC[C@H](O)C(=O)N[C@@H]1C[C@H](N)[C@@H](O[C@H]2O[C@H](CN)[C@@H](O)[C@H](O)[C@H]2O)[C@H](O)[C@H]1O[C@H]1O[C@H](CO)[C@@H](O)[C@H](N)[C@H]1O`, the Potency result in the test on CP297, in the test with CP305, in the test on CP315, in the test on CP325, in the test with CP329 and in the test on DFO2036 was “inactive” each time. Further, the Potency entry with DIV14, in the test with DIV17, with DIV30, with Dd2, in the test with ECU and in the test on FAB9 was “inactive” throughout. Besides, the Potency result with GB4, with HB3, in the test on ICS, with JCK, in the test with N140 and in the test on P93_24 was “inactive” throughout. Besides, the Potency entry in the test on P94_40 was “inactive”.
In the case of `O=C(O)CC/C=C\CC[C@@H]1[C@@H](N2CCCCC2)[C@@H](O)C[C@@H]1OCc1ccc(-c2ccccc2)cc1`, the Potency entry in the test with CP297, in the test on CP305, in the test on CP315, with CP325, in the test with CP329 and in the test on CP335 was “inactive” throughout. Further, the Potency entry in the test with DFO2036, with DIV14, in the test with DIV30, with Dd2, with ECU and with FAB9 was “inactive” in each case. In addition, the Potency entry in the test with GB4, in the test on HB3, in the test on JCK, with N140, in the test with P93_24 and in the test with P94_40 was “inactive” in each case.
